Measurements taken from PubChem BioAssay (NCI).
About 83,000 compounds went through this panel and 20% of them were active in at least one assay; those are over-represented in the sample as a whole.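 Testing used 96-well plates and a 48-hour single-concentration exposure. Example: -40 means 40% of the starting cells died.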 Unmarked numbers belong to inactive results. Activity calls are given as the source filed them. How the source made its calls: active means growth percent below 10; inactive means the rest.

Legend:
Assay in all cases: NCI-60 one-dose screen, 48 h (100 = growth as untreated, 0 = no growth, -100 = all killed)
Conditions in all cases: 10 µM unless noted
EKVX NSCLC = tested on: EKVX NSCLC
SN12C renal = tested on: SN12C renal
UO-31 renal = tested on: UO-31 renal
TK-10 renal = tested on: TK-10 renal
ACHN renal = tested on: ACHN renal
CAKI-1 renal = tested on: CAKI-1 renal
A498 renal = tested on: A498 renal
MOLT-4 leukemia = tested on: MOLT-4 leukemia
SR leukemia = tested on: SR leukemia
CCRF-CEM leukemia = tested on: CCRF-CEM leukemia

SMILES | growth (EKVX NSCLC) | growth (SN12C renal) | growth (UO-31 renal) | growth (TK-10 renal) | growth (ACHN renal) | growth (CAKI-1 renal) | growth (A498 renal) | growth (MOLT-4 leukemia) | growth (SR leukemia) | growth (CCRF-CEM leukemia)
CCN1C(=O)N(CC)C2C1NC(=S)N2/N=C/C=C/c1ccccc1OC (stereo not given) | 30.9% | 26% | 46.3% | 55.2% | 22.9% | 28.4% | -4.32% (active) | 15.7% | 12% | 
CCOC(=O)c1sc(-c2ccc(OS(=O)(=O)c3cccs3)c(C=O)c2)nc1C | 33.6% | 1.55% (active) | -4.34% (active) | 12.2% | 0.377% (active) | 2.41% (active) | 31.4% | -7.85% (active) | 3.44% (active) | 
COc1ccc(/C=C/C(=O)c2c(C)nc3ccccc3c2/C=C/c2ccccc2)cc1O | 90.3% | 62.2% | 53.3% | 125% | 62.2% | 52.6% | 106% | 29.9% |  | 
O=C(Nc1ccc(N2CCNCC2)cc1)c1[nH]ncc1Nc1cc(C2CC2)ncn1 | 69.8% | 44.7% | 34.1% | 56.3% | 21.4% | 27.5% | 51.1% | 15.1% | 5.95% (active) | 
O=C(/C=C/c1ccc(C(F)(F)F)cc1)c1ccc(Nc2nc(NCCO)nc(Nc3ccc(Cl)cc3)n2)cc1 | 59.1% | 79.1% | 59.9% | 86.6% | 52.2% | 68.2% | 78.5% |  | 21.2% | 18.2%
COc1cccc(C(=O)Cn2cc(/C=C(\C#N)S(=O)(=O)c3ccccc3)c3ccccc32)c1 | 114% | 83.7% | 70.4% | 106% | 111% | 118% | -75.9% (active) | 103% | 99.4% | 
O=C1C(=O)c2c(ccc3ccccc23)-c2ccccc21 | 100% | -38.6% (active) | -32.4% (active) | 14.7% | 1.97% (active) | -17% (active) | 108% | -31.3% (active) | 5.07% (active) | 
COc1cc(/C=C2\CN(C)C/C(=C\c3cc(CN4CCCC4)c(O)c(OC)c3)C2=O)cc(CN2CCCC2)c1O | 83.9% | 53.6% | 80.7% | 101% | 79% | 99.6% | 98.2% | 57.6% | 38.7% | 
O=C1Nc2ccccc2/C1=C/c1ccc[nH]1 | 32.8% | 92.7% | 61.9% | 63.5% | 84% | 77.4% | 88.5% | 101% | 71.7% | 
C1CCN(c2nc(N3CCCCC3)nc(N3CCOCC3)n2)CC1 | 85.4% | 96.5% | 99.5% | 92.1% | 116% | 85.6% | 109% |  | 89.4% | 92.6%
O=C(Nc1ccc(N2CCNCC2)cc1)c1[nH]ncc1Nc1ncnc2sc3c(c12)CCC3 | -86.8% (active) | -75.1% (active) | -85.6% (active) | -95.3% (active) | -99.5% (active) | -93.1% (active) | 16.9% |  | -8.96% (active) | -32.1% (active)
CNCCNc1nc2ccccc2c2c(=O)c3cccc(OC)c3sc12 | 22.8% | 45.2% | 24.9% | 44.1% | 12.5% | 36.1% | 3.67% (active) | 0.177% (active) | -1.21% (active) | 
Nc1n[nH]c2ccc([C@@H]3Nc4ccc5[nH]ncc5c4[C@H]4[C@H]5CCC(C5)[C@H]43)cc12 | 40.2% | 24.6% | 46.3% | 60.8% | 27.7% | 16.4% | -20.5% (active) | 18% |  | 
Fc1cccc(COc2ccc(Nc3ncnc4onc(-c5ccccc5)c34)cc2)c1 | 32.9% | 22.3% | 18.6% | 49.1% | 37.1% | 37.5% | -22.4% (active) |  | 26.1% | 20.1%
O=C1c2cc(Cl)ccc2Oc2cc([N+](=O)[O-])ccc2N1c1ccc(F)cc1F | 108% | 101% | 71.2% | 112% | 90.6% | 59% |  | 57.4% |  | 85.3%
O=C(CSc1nc2ccccc2c(=O)n1-c1ccccc1)Nc1ccc(C(=O)/C=C/c2ccc(Cl)cc2)cc1 | 103% | 101% | 82.5% | 110% | 102% | 97.8% |  | 99.5% | 85.3% | 99.7%
O=c1c2cc(F)cc(Cl)c2sc2c(Cl)nc3ccccc3c12 | 97.9% | 76.8% | 72.6% | 151% | 95.3% | 90.7% |  | 103% |  | 86.9%
O=C(CN1C=NC2C(N3CCOCC3)=NC=NC21)c1ccc(Br)cc1 (stereo not given) | 97.6% | 98.3% | 78.6% | 117% | 103% | 85.4% |  | 105% | 104% | 105%
CCN1C(=O)N(CC)C2C1NN=c1s/c(=C3\C(=O)N(CC(C)(C)C)c4ccccc43)c(=O)n12 (stereo not given) | 49.6% | 32.6% | 38.9% | 84.3% | 40.7% | 38.5% |  | 16.3% | 6.48% (active) | 10.2%
CC(C)Cn1c2c(c(=S)[nH]c1=O)CCC2 | 102% | 97.6% | 86% | 102% | 103% | 89.1% |  | 108% | 106% | 99.3%
O=C1/C(=C/c2cccc(O)c2)COc2ccc(O)cc21 | 93.9% | 73.8% | 79.6% | 130% | 67.3% | 95.3% |  | 33.3% | 10.5% | 8.33% (active)
